Measured values from PubChem BioAssay AID1159580 (chemical genetic matrix, 2015).
“And” between values parts separate entries of the source, which are not always exact repeats. Identical values can stand only once. The campaign covered roughly 5,500 compounds. About 2,000 (36%) were called active. Another 18% or so got no clear call; they are omitted. Rule as the data show it: active = normalized growth mostly below about 0.91 (no sharp cut-off); inconclusive = no clear call, values can overlap the other calls; inactive = mostly above about 0.92. The list shows a part of the results.

Experiment: chemical genetic growth profiling, strain panel (AID 1159580);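 also: tested at 20 µM; growth read once vehicle control cultures reached saturation at 30 °C; 1 = growth at the plate median or of vehicle wells; lower values mean less growth of the strain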
Settings: growth OD

Measured: normalized growth

Cc1cc(C(C)(C)C)cc(C)c1CC1=NCCN1
inactive: S. cerevisiae deletion strains, locus YJR075W, strain HOC1, active compounds read low 1.02 | S. cerevisiae deletion strains, locus YKL009W, strain mrt4, active compounds read low 1.03 | S. cerevisiae deletion strains, locus YKL068W, active compounds read low 1 | S. cerevisiae deletion strains, locus YKL085W, strain MDH1 (second series), active compounds read low 1.02 | S. cerevisiae deletion strains, locus YKL085W, strain MDH1, active compounds read low 1.02 | S. cerevisiae deletion strains, locus YKL160W, strain elf1, active compounds read low 1.01 | S. cerevisiae deletion strains, locus YKL190W, strain CNB1, active compounds read low 1.02 | S. cerevisiae deletion strains, locus YKR001C, strain vps1, active compounds read low 0.99 | S. cerevisiae deletion strains, locus YKR026C, strain gcn3, active compounds read low 1.01 | S. cerevisiae deletion strains, locus YKR091W, strain srl3, active compounds read low 0.996 | S. cerevisiae deletion strains, locus YLL001W, strain dnm1, active compounds read low 1.03 | S. cerevisiae deletion strains, locus YLL026W, active compounds read low 0.995 | S. cerevisiae deletion strains, locus YLL041C, strain sdh2, active compounds read low 1 | S. cerevisiae deletion strains, locus YLR027C, strain aat2, active compounds read low 1.01 | S. cerevisiae deletion strains, locus YLR039C, strain RIC1, active compounds read low 0.992 | S. cerevisiae deletion strains, locus YLR058C, strain SHM2, active compounds read low 1.02 | S. cerevisiae deletion strains, locus YLR102C, strain apc9, active compounds read low 0.996 | S. cerevisiae deletion strains, locus YLR113W, strain HOG1, active compounds read low 0.997 | S. cerevisiae deletion strains, locus YLR221C, strain rsa3, active compounds read low 0.969 | S. cerevisiae deletion strains, locus YLR258W, strain gsy2, active compounds read low 1 | S. cerevisiae deletion strains, locus YLR262C, strain YPT6 (second series), active compounds read low 1.03 | S. cerevisiae deletion strains, locus YLR262C, strain YPT6, active compounds read low 1.06 | S. cerevisiae deletion strains, locus YLR268W, strain sec22, active compounds read low 0.983 | S. cerevisiae deletion strains, locus YLR320W, strain mms22, active compounds read low 0.99 | S. cerevisiae deletion strains, locus YLR330W, strain CHS5, active compounds read low 1.01 | S. cerevisiae deletion strains, locus YLR342W, strain FKS1 (second series), active compounds read low 0.99 | S. cerevisiae deletion strains, locus YLR342W, strain FKS1, active compounds read low 1 | S. cerevisiae deletion strains, locus YLR357W, strain rsc2, active compounds read low 1 | S. cerevisiae deletion strains, locus YLR370C, strain arc18, active compounds read low 1.01 | S. cerevisiae deletion strains, locus YLR371W, strain rom2, active compounds read low 1 | S. cerevisiae deletion strains, locus YLR384C, strain iki3, active compounds read low 1 | S. cerevisiae deletion strains, locus YLR418C, strain cdc73, active compounds read low 0.995 | S. cerevisiae deletion strains, locus YML016C, strain PPZ1, active compounds read low 1.01 | S. cerevisiae deletion strains, locus YML032C, strain rad52, active compounds read low 0.994 | S. cerevisiae deletion strains, locus YML120C, strain ndi1, active compounds read low 1.01 | S. cerevisiae deletion strains, locus YML124C, strain tub3, active compounds read low 0.996 | S. cerevisiae deletion strains, locus YMR058W, strain fet3, active compounds read low 1.01 | S. cerevisiae deletion strains, locus YMR078C, strain ctf18, active compounds read low 0.991 | S. cerevisiae deletion strains, locus YMR125W, strain sto1, active compounds read low 0.981 | S. cerevisiae deletion strains, locus YMR129W, active compounds read low 1 | S. cerevisiae deletion strains, locus YMR205C, strain PFK2, active compounds read low 1.02 | S. cerevisiae deletion strains, locus YMR223W, strain ubp8, active compounds read low 1 | S. cerevisiae deletion strains, locus YMR231W, strain pep5, active compounds read low 1 | S. cerevisiae deletion strains, locus YMR263W, strain SAP30, active compounds read low 1.02 | S. cerevisiae deletion strains, locus YMR307W, strain GAS1, active compounds read low 1.02 and 0.994 | S. cerevisiae deletion strains, locus YNL067W, strain RPL9B, active compounds read low 1.02 | S. cerevisiae deletion strains, locus YNL071W, strain lat1, active compounds read low 0.998 | S. cerevisiae deletion strains, locus YNL128W, strain TEP1, active compounds read low 1.03 and 0.994 | S. cerevisiae deletion strains, locus YNL153C, strain GIM3, active compounds read low 1 and 0.97 | S. cerevisiae deletion strains, locus YNL175C, strain NOP13, active compounds read low 1.02 | S. cerevisiae deletion strains, locus YNL183C, strain NPR1, active compounds read low 0.96 | S. cerevisiae deletion strains, locus YNL197C, strain WHI3, active compounds read low 1.01 | S. cerevisiae deletion strains, locus YNL209W, strain ssb2, active compounds read low 0.998 | S. cerevisiae deletion strains, locus YNL224C, strain SQS1, active compounds read low 0.987 | S. cerevisiae deletion strains, locus YNL233W, strain BNI4, active compounds read low 1.02 | S. cerevisiae deletion strains, locus YNL248C, strain rpa49, active compounds read low 0.948 | S. cerevisiae deletion strains, locus YNL250W, strain rad50, active compounds read low 1.01 | S. cerevisiae deletion strains, locus YNL271C, strain bni1, active compounds read low 0.986 | S. cerevisiae deletion strains, locus YNL298W, strain CLA4, active compounds read low 0.992 | S. cerevisiae deletion strains, locus YNL307C, strain MCK1, active compounds read low 1.01 | S. cerevisiae deletion strains, locus YNL322C, strain KRE1 (second series), active compounds read low 1.01 | S. cerevisiae deletion strains, locus YNL322C, strain KRE1, active compounds read low 1.02 | S. cerevisiae deletion strains, locus YNR049C, strain mso1, active compounds read low 0.998 | S. cerevisiae deletion strains, locus YNR052C, strain pop2, active compounds read low 0.997 | S. cerevisiae deletion strains, locus YOL006C, strain TOP1, active compounds read low 0.984 | S. cerevisiae deletion strains, locus YOL012C, strain htz1 1.06 | S. cerevisiae deletion strains, locus YOL147C, strain pex11, active compounds read low 0.998 | S. cerevisiae deletion strains, locus YOR001W, strain rrp6, active compounds read low 1.02 | S. cerevisiae deletion strains, locus YOR061W, strain CKA2, active compounds read low 1.01 | S. cerevisiae deletion strains, locus YOR069W, strain VPS5, active compounds read low 1.02 | S. cerevisiae deletion strains, locus YOR070C, strain gyp1, active compounds read low 0.992 | S. cerevisiae deletion strains, locus YOR080W, strain dia2, active compounds read low 1.01 | S. cerevisiae deletion strains, locus YOR083W, strain WHI5 (second series), active compounds read low 0.992 | S. cerevisiae deletion strains, locus YOR083W, strain WHI5, active compounds read low 0.99 | S. cerevisiae deletion strains, locus YOR106W, strain vam3, active compounds read low 1.03 | S. cerevisiae deletion strains, locus YOR136W, strain idh2, active compounds read low 0.997 | S. cerevisiae deletion strains, locus YOR144C, strain elg1, active compounds read low 1 | S. cerevisiae deletion strains, locus YOR184W, strain ser1, active compounds read low 1 | S. cerevisiae deletion strains, locus YOR231W, strain MKK1, active compounds read low 1 | S. cerevisiae deletion strains, locus YOR265W, strain rbl2, active compounds read low 1 | S. cerevisiae deletion strains, locus YOR270C, strain vph1, active compounds read low 1 | S. cerevisiae deletion strains, locus YOR290C, strain snf2, active compounds read low 0.975 | S. cerevisiae deletion strains, locus YOR316C, strain cot1, active compounds read low 0.997 | S. cerevisiae deletion strains, locus YPL051W, strain arl3, active compounds read low 1.01 | S. cerevisiae deletion strains, locus YPL055C, strain LGE1, active compounds read low 1.04 | S. cerevisiae deletion strains, locus YPL078C, strain atp4, active compounds read low 1.03 | S. cerevisiae deletion strains, locus YPL106C, strain sse1, active compounds read low 0.996 | S. cerevisiae deletion strains, locus YPL240C, strain hsp82, active compounds read low 0.991 | S. cerevisiae deletion strains, locus YPL241C, strain CIN2, active compounds read low 1.01 and 1 | S. cerevisiae deletion strains, locus YPL256C, strain CLN2, active compounds read low 0.949 | S. cerevisiae deletion strains, locus YPR119W, strain clb2, active compounds read low 0.995 | S. cerevisiae deletion strains, locus YPR141C, strain kar3, active compounds read low 1.01 | S. cerevisiae deletion strains, locus YPR163C, strain tif3, active compounds read low 1 | S. cerevisiae deletion strains, locus YPR167C, strain met16, active compounds read low 0.997 | S. cerevisiae deletion strains, strain wtn01, active compounds read low 0.994 | S. cerevisiae strains, strain wild type, active compounds read low 1.01
